# Rows were chosen to be rich in hits. Some 8% of all compounds tested hit in one or more screens of this group.
# LASV entry inh = Lassa virus entry inhibition; AID 540256; Potency, µM (highest dose often 37.9 µM), most hits filed as inhibitors; Lassa virus pseudotype entry inhibition, cell reporter; hit rate 1.2% among 300,000; calls by dose curve; tested in HEK293 cells; further: nearly all actives have a fitted effect of over 50% in size
# HCMV inh = blocks human cytomegalovirus replication; HFF cells, HCMV-luciferase reporter, 72 h; hits give low values; activity change, negative = inhibition, % at 57.5 µM; hit rate 4.5% among 410,000; AID 1259415; in the data active means activity change below about -60%; inconclusive means no clear call, values can overlap the other calls; inactive means above about -39%
#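 Screen run at 2 compound doses on HFFs infected with reporter HCMV, MOI 1 PFU/cell. Luciferase activity from cell lysates at 72 h post infection gave inhibition relative to buffer-only and Salinomycin wells.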
# SARS PLP yeast = blocks SARS-CoV papain-like protease in a yeast assay; Potency, µM (top dose mostly 32.9 µM), usual class: activators; hit rate 0.19% among 330,000; S. cerevisiae expressing SARS-CoV PLpro, growth rescue; calls by dose curve; further: nearly all actives have a fitted effect of over 55% in size
# FMDV antiviral = antivirals against foot and mouth disease virus. Potency, µM (top dose mostly 57.9 µM), hits mostly inhibitors. hit rate 1.2% among 410,000. FMDV antiviral cell-based qHTS; calls by dose curve; tested in HEK293T cells; further: read-out not given here; nearly all actives have a fitted effect of over 45% in size
# Marburg entry inh = Marburg virus entry inhibition; hit rate 1.8% among 300,000; Marburg virus pseudotyped entry inhibition, cell reporter; Potency, µM (titrated, usually from 37.8 µM), actives largely listed as inhibitors; calls by dose curve; tested in HEK293 cells
# HCV inhibitor = HCV inhibition | hit rate 3.4% among 340,000 | Huh7.5.1 HCVcc-Cre infection, luciferase reporter, 44 h | Potency, µM (titrated, usually from 41.8 µM), most hits filed as inhibitors; active means well fitted inhibition curve with a large enough effect; inconclusive means small, poorly fitted or top-dose-only effect, or another doubt; inactive means no such curve, though single readings can be large or run the other way
#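 Compounds are dispensed onto cells plated 4 h earlier at 1,000 per well, with HCVcc-Cre virus (about 0.5 moi) added next. Following 44 h of culture, luminescent signal is measured for 15 sec after 15 min with substrate at room temperature.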
# Numbers stand for hits; – = inactive; ? = inconclusive; · = no result given; + = active, no number; ! = not active in a repeat.
SMILES,LASV entry inh,HCMV inh,SARS PLP yeast,FMDV antiviral,Marburg entry inh,HCV inhibitor
Cc1ccc(S(=O)(=O)N2CCOCC2)cc1NC(=O)CN1CCN(c2ccc(O)cc2)CC1,–,-61,–,?,–,–
O=C(CNC(=O)c1ccccc1)NCCCSc1ccccc1,–,–,–,–,–,–
COc1cccc(CNC(=O)CN2CCC(c3nc4ccc(C)cc4[nH]3)CC2)c1,·,–,–,–,·,–
CC(=O)Oc1c(C)cc(Cl)cc1C(=O)Nc1ccc([N+](=O)[O-])cc1Cl,3.7µM,-98,–,–,1.5µM,?
CCCCNCC1C(Oc2ccc(Cl)cc2)C(=O)N1c1ccccc1C (centres undefined),–,-78.6,–,–,?,?
CCOC(=O)c1ccc(NC(=O)COc2ccccc2CNC2CCCC2)cc1,?,–,–,–,8.91µM,–
CSc1cccc(NC(=O)C2CCCN(S(=O)(=O)c3ccc4c(c3)CCCN4C(C)=O)C2)c1 (centres undefined),–,?,·,–,·,·
CCOC(=O)c1c(C)[nH]c(C(=O)OCc2ccccc2F)c1C,10µM,–,–,–,?,?
CN=c1scc(C)n1/N=C/c1ccc(O)c(O)c1O,–,–,–,–,?,–
Cc1ccc(S(=O)(=O)N2CCC(C(=O)Nc3ccc(S(=O)(=O)N4CCCC4)cc3)CC2)cc1C,?,–,–,–,?,?
CCCCCn1c(=O)c2ccccc2n2c(CCl)nnc12,–,–,–,20µM,–,–
O=C(CSc1ncnc2ccccc12)NCC(=O)c1ccccc1,–,–,–,–,–,–
Cc1cc(C)n(-c2ccc(C(=O)NCC(=O)Nc3cc(Cl)ccc3Cl)cc2)n1,·,+,–,–,·,–
Cc1cccc2cc(CNCCCN3CCCC3=O)c(N3CCN4CCCC4C3)nc12 (centres undefined),·,·,·,–,·,·
COc1ccc(-c2noc(N3CCC(C(=O)Nc4ccc(F)cc4)CC3)n2)cc1,·,–,–,–,·,–
CCOC(=O)N1CCN(C(=O)c2ccc(OC)cc2)CC1,–,–,–,–,–,–
O=C(/C=C/c1cccc([N+](=O)[O-])c1)c1cccs1,?,-89.5,–,–,?,?
CC(C)CCn1c(=O)c2ccccc2n2c(CCl)nnc12,?,–,–,31.6µM,?,?
COc1ccc(NS(=O)(=O)c2cc(NC(=O)C3CC3)ccc2N2CCOCC2)cc1,?,?,–,–,–,–
COc1ccc(NS(=O)(=O)c2cc(NC(=O)c3cccs3)ccc2N2CCOCC2)cc1,·,–,–,–,·,?
CCCCC[n+]1ccn(C2=C([O-])c3ccccc3C(=O)/C2=N\S(=O)(=O)c2ccc(Cl)cc2)c1,·,–,–,?,·,–
COc1ccccc1/C=C(\NC(=O)c1ccc(OC)c(OC)c1)C(=O)Nc1ccc([N+](=O)[O-])cc1,–,–,–,–,–,–
OC(CNCc1ccccc1)c1ccccc1 (centres undefined),?,–,–,–,–,–
C=CCNc1nc2cc(-c3cccc(Cl)c3)sc2c(=O)n1C,·,–,·,–,·,·
O=S(=O)(c1ccc(Oc2ccc(S(=O)(=O)N3CCOCC3)cc2)cc1)N1CCOCC1,–,-66,–,?,–,?
SMILES,LASV entry inh,HCMV inh,SARS PLP yeast,FMDV antiviral,Marburg entry inh,HCV inhibitor
CC1=C(C(=O)N(C(C)C)C(C)C)CC(CC(=O)NC(c2ccccc2)c2ccccc2)C(=O)N1CCC1=CCCCC1 (centres undefined),·,-110,·,?,·,·
O=C(Nc1nnc(CSCc2ccc(F)cc2)s1)c1cccc([N+](=O)[O-])c1,–,–,–,40µM,–,–
Cn1c(SCc2cccc([N+](=O)[O-])c2)nc2c(c1=O)SCC2,?,-72,–,28µM,?,?
Oc1ccc(Cl)cc1Cc1cc(Cl)ccc1O,?,-88.6,–,?,?,?
CCOc1cnc(-c2c(-c3c(Cl)cccc3Cl)noc2C)o1,?,-61,–,–,?,–
O=C(NNC(=S)NCc1ccccc1)c1ccc2c(c1)OCO2,–,-65.1,–,–,–,–
COc1ccc(NC(=O)Cn2nnc(-c3ccccc3NC(=O)c3ccco3)n2)cc1,?,–,–,–,11.2µM,?
COC(=O)C1=C(C)N(Cc2ccco2)C(=O)NC1c1ccco1 (centres undefined),·,·,·,·,–,·
N#CNC(=Nc1ccccc1)SCc1ccc(C(=O)O)cc1,–,–,–,–,–,–
CCOC(=O)Cn1c2c(c(=N)c3c1CCC3)CCC2,–,–,–,–,–,–
O=C(/C=C/c1cccc([N+](=O)[O-])c1)N1CCOCC1,–,–,–,–,?,–
COc1cccc(NC(=O)CSc2nc3n[nH]c(C)c3c(=N)n2-c2cccc(OC)c2)c1,–,–,–,–,?,10µM
CC(C)Oc1ccc(C(=O)Nc2cccc(S(=O)(=O)N3CCCC3)c2)cc1,?,?,–,–,?,2.8µM
CCCC(=O)N(c1ccc2oc3c(c2c1)CCCC3)S(=O)(=O)c1ccc(CC)cc1,?,–,·,–,?,·
Nc1nc(N)c2cc(Sc3ccc(Cl)cc3)ccc2n1,·,-77,·,–,·,·
O=C(NCc1nnnn1-c1ccc(F)cc1)c1cc2ccccc2o1,·,–,·,?,·,·
CCc1ccc(-c2cc(C)no2)cc1S(=O)(=O)NC(C)Cc1ccco1 (centres undefined),·,?,–,–,·,–
c1ccc(COCc2ccccc2)cc1,·,–,·,·,·,·
CCCC(=O)OC/C(O)=C(\C#N)c1nc2ccccc2[nH]1,–,-73.2,–,–,?,–
O=C(NCc1nnc2n1CCN(Cc1cc(F)cc(F)c1)CC2)c1cccc(F)c1,·,·,·,–,·,·
COc1ccc(/C=N\NC(=O)c2ccccc2F)cc1COc1ccc(F)cc1,–,–,–,–,?,–
CCOC(=O)N1CCN(C(=O)c2cc3c(s2)-c2ccccc2OC3)CC1,·,–,–,–,·,–
Fc1ccc(N2CCN(C(c3cccs3)c3nnnn3CCc3ccccc3)CC2)cc1 (centres undefined),11µM,–,–,–,13µM,–
COc1ccc(C(=O)Nc2ccccc2C(=O)OCc2cc(=O)n3nc(C4CC4)sc3n2)cc1,–,–,·,–,·,·
CCOC(=O)NN=C1C[C@@H](O)[C@@H](O)[C@@H]2[C@H]3C(=O)N(Cc4ccc5c(c4)OCO5)C(=O)[C@@H]3CC[C@H]12,·,·,·,·,–,·
Cc1ccc(S(=O)(=O)N2CCC(=O)N(C(COCc3ccc(Cl)c(Cl)c3)Cc3ccccc3)CC2)cc1 (centres undefined),–,·,–,–,–,–
COc1cccc(CNCCc2c[nH]c3ccccc23)c1,?,–,–,–,11µM,–
C=CCOC(=O)C1=C(C)NC(=S)NC1/C=C/c1ccccc1 (centres undefined),–,–,–,?,–,?
C[C@@H]1CN([C@H](C)CO)C(=O)c2cc(Br)cnc2O[C@@H]1CN(C)Cc1ccc(F)cc1,·,–,·,–,·,·

# Assay outcomes (PubChem)
